High-throughput results as filed in PubChem BioAssay.
GRK2 inh: human GRK2 inhibition via aptamer displacement | bead flow cytometry, FAM-aptamer displacement from GRK2 | inhibition of aptamer binding, % at 10 µM | actives 0.59% (n = 330,000) | AID 488847;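 active = inhibition of aptamer binding above 40%, roughly 3 SD of noise, on plates passing a quality check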;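 also: median bead fluorescence of bound FAM aptamer so fluorescent compounds give negative values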
VLA-4 inh: inhibition in a human VLA-4 binding assay | inhibition, % (about 7 µM as worked out from the volumes in the protocol) | actives 0.2% (n = 330,000) | AID 2557 | VLA-4 expressing cells, ligand binding flow cytometry; in the data active = inhibition above about 50%
A3A deaminase: human APOBEC3A DNA deaminase inhibition; inhibition, % at 20 µM; actives 0.41% (n = 330,000); recombinant A3A, FAM/TAMRA ssDNA deamination fluorescence; P31941;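 active = at least 40% inhibition at 20 µM here, with at most 30% in a related deaminase screen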;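 also: plate controls were A3A with DMSO for no effect and wells lacking A3A enzyme for full effect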
Target sequence (P31941 whole entry, looked up): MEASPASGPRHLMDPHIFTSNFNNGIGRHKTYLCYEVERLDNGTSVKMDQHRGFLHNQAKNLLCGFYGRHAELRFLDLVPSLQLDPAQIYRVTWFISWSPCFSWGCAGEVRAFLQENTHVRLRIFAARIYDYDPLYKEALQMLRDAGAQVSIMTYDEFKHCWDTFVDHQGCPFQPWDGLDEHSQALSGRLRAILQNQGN
APOBEC3G inh: blocks human APOBEC3G single-stranded DNA deamination | recombinant A3G, ssDNA deamination FAM/TAMRA fluorescence | inhibition, % at 20 µM | actives 0.28% (n = 330,000);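 active = inhibition of at least 40% at 20 µM, with no more than 30% in the related APOBEC3A deaminase screen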;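 also: plate controls were DMSO wells with A3G for no effect and wells lacking A3G enzyme for full effect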
Target sequence (Q9HC16 whole entry, looked up): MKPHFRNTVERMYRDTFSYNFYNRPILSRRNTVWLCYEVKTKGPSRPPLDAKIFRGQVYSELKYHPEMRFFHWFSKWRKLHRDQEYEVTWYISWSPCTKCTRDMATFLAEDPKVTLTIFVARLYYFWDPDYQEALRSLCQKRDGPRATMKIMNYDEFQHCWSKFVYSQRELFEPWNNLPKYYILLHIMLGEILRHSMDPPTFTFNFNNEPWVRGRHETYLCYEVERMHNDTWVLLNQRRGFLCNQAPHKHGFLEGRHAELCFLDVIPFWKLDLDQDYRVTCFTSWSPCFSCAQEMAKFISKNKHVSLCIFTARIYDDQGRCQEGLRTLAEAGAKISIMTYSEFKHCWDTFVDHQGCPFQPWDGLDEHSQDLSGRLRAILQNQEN
A3A conf: APOBEC3A (human) deaminase inhibition, confirmed; shares compounds with A3A deaminase; recombinant A3A, ssDNA deaminase UDG fluorescence assay; inhibition, % at 20 µM; actives 63% (n = 1,400);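 active = inhibition reaching a set limit, 80% of the first screen's cutoff, at 20 µM in any replicate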;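 also: plate controls were DMSO wells with A3A for no effect and wells lacking A3A enzyme for full effect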
UDG A3A counter: inhibits UDG, flagging false APOBEC3A inhibitors; shares compounds with A3A deaminase; UDG counterscreen, FAM/TAMRA uracil oligo fluorescence; inhibition, % at 20 µM; 1,000 tested, under 10 active; AID 504714; call rule not given here
Numbers without * were called inactive; x = not tested or not shown. Shown are actives, neighbours in structure and some others; about 1.4% of the full set was active somewhere.

SMILES | GRK2 inh | VLA-4 inh | A3A deaminase | APOBEC3G inh | A3A conf | UDG A3A counter
COc1ccccc1NC(=O)CCC(=O)OCc1ccc(Br)cc1 | 3 | 14 | -2 | -5 | x | x
Cc1ccccc1N1CC(C(=O)Nc2nnc(SCC(=O)Nc3nccs3)s2)CC1=O (stereo not drawn) | 3 | -1 | 48* | -10 | 9 | 6
CCCn1c(/C=C/c2cc[n+](C)cc2)nc2ccccc21 | 4 | -5 | 57* | 19 | 62* | x
CCn1c(SCC(=O)Nc2cc(F)ccc2C)nnc1-c1ccccc1O | 0 | 5 | -3 | -5 | x | x
C=C1[C@@H](O)[C@@H]2O[C@]3(CC[C@H](/C=C/[C@@H](C)[C@@H]4CC(C)=CC5(O[C@H](C[C@@](C)(O)C(=O)OC)CC[C@H]5O)O4)O3)CC[C@H]2O[C@@H]1[C@@H](O)C[C@H](C)[C@H]1OC2(CCCCO2)CC[C@H]1C (stereo partly drawn) | 4 | 36 | 2 | -6 | x | x
CCN1CCN(c2ccc(S(=O)(=O)N3CCCCC3)cc2NC(=O)CC(NC(C)=O)c2ccccc2)CC1 (stereo not drawn) | 0 | -7 | 88* | 13 | 65* | 3
O=C(CSc1ccccn1)Nc1cccc2ccccc12 | 4 | 6 | 60* | 8 | 44* | -3
O=C(CN1CCN(Cc2ccc(Cl)cc2)CC1)N/N=C/C=C/c1ccccc1[N+](=O)[O-] | 0 | 18 | -2 | -7 | x | x
CCCCN(C(=O)c1cc(-c2ccco2)nc2ccccc12)c1c(N)n(CCCC)c(=O)[nH]c1=O | 0 | -1 | 39 | 15 | x | x
O=C(/C=C/c1ccc(F)cc1)N1CCCc2ccccc21 | 28 | -6 | 5 | -3 | x | x
c1csc(-c2nn3c(Cn4nnc5ccccc54)nnc3s2)c1 | 0 | 9 | 2 | -3 | x | x
CCC1(c2ccccc2)NC(=O)N(CC(=O)Nc2cc(Cl)ccc2N2CCOCC2)C1=O (stereo not drawn) | 0 | 0 | 47* | 5 | 8 | x
CN(Cc1ccccc1)C1=CC(=[N+]2CCCCC2)CC(C)(C)C1 | 0 | 2 | 68* | 20 | 73* | -2
CCCc1nnc(NC(=O)CCC(=O)N2CCN(Cc3ccc(OC)c(F)c3)CC2)s1 | 2 | 1 | -3 | -6 | x | x
CCCC(=O)n1nc(-c2ccc(OC)cc2)nc1N | 0 | 11 | 7 | -3 | x | x
Cn1c(SCC(=O)N2CCCC2)nc2ccccc21 | 1 | 27 | -5 | -19 | x | x
COc1ccc(CCNC(=O)Cc2c(Cl)cccc2Cl)cc1 | 0 | 4 | 44* | 3 | 7 | x
COc1ccc(Br)cc1CN(C)C(=O)C1=CC=CN2CCS(=O)(=O)N=C12 | 2 | 11 | 55* | 3 | 51* | 3
CSc1ncc(CN2CCN(CC=C(C)C)C(CCO)C2)cn1 (stereo not drawn) | 0 | -17 | 1 | -5 | x | x
COC(=O)CCCCCCCCC(O)C[N+]1(C)CCOCC1 (stereo not drawn) | 1 | 25 | 53* | 23 | 78* | -3
CC(=O)OCCn1c(C)[n+](CCOC(C)=O)c2cc(Cl)c(Cl)cc21 | 0 | -6 | 82* | 14 | 81* | -1
CCCCN(C(=O)c1cc2ccccc2o1)c1c(N)n(CC(C)C)c(=O)[nH]c1=O | 1 | 0 | -1 | -5 | x | x
CCN1/C(=C/c2cc[n+](CCCS(=O)(=O)[O-])c3ccccc23)Sc2ccccc21 | 1 | -173 | 76* | 20 | 69* | -1
O=C1c2cccc3cc([N+](=O)[O-])cc(c23)C(=O)N1CCN1CCCC1 | x | x | 41* | 29 | 26 | x
Cc1ccc(-c2c(C(=O)O)c(C(=O)O)c3n2CCC3)cc1 | 2 | -3 | -9 | -10 | x | x
SMILES | GRK2 inh | VLA-4 inh | A3A deaminase | APOBEC3G inh | A3A conf | UDG A3A counter
CCOCc1cnc(C)nc1NCC(=O)c1c(C)[nH]c2ccc(OC)cc12 | 0 | 14 | 55* | 21 | 80* | 2
CCN1CCN(S(=O)(=O)c2ccc(Cl)c(C(=O)N(C)C(c3ccccc3)c3ccccc3)c2)CC1 | 1 | 5 | 57* | 17 | 64* | -2
COc1ccc(C(=O)NCCCN2CCOCC2)cc1 | 2 | 11 | 72* | -1 | -9 | -1
CCC(C)c1ccc(S(=O)(=O)N2CCN(CC(O)COCC3CCCO3)CC2)cc1 (stereo not drawn) | x | x | 55* | -9 | -11 | 1
NC(=O)C[N+]1(CC#CC(O)(c2ccccc2)c2ccccc2)CCCC1 | 1 | -20 | 51* | 18 | 71* | 3
O=C(Cc1c[nH]c2ccccc12)N1CCN(S(=O)(=O)c2ccc(Cl)cc2)CC1 | x | x | 40* | 0 | 0 | x
COc1ccc(NC(=S)NCCCN2CCCC2)cc1 | 4 | -11 | 41* | -2 | -8 | 0
C=CCn1c(CCCNC(=O)CCC)nc2ccccc21 | 0 | -6 | 47* | -1 | -3 | 0
O=C(COC(=O)/C=C/c1cccc(F)c1)Nc1ccc(Cl)cn1 | 5 | 0 | -3 | -8 | x | x
O=[N+]([O-])c1ccc2c(c1)ncn2-c1ccccc1 | 3 | 17 | x | x | x | x
CCN1/C(=C/C(=O)c2ccco2)Sc2ccccc21 | 0 | -11 | -10 | 0 | x | x
C[N+]1(CCCOC(=O)C2(c3ccccc3)CCCC2)CCOCC1 | 0 | -15 | 85* | 28 | 69* | -3
O=C(CCS(=O)(=O)c1ccccc1)Nc1nc(-c2cccs2)cs1 | 3 | 9 | -5 | -9 | x | x
Cc1ccc(S(=O)(=O)C2(C(=O)NC3CCCCC3C)CC2)cc1 (stereo not drawn) | 0 | 4 | -3 | -7 | x | x
O=C(CCS(=O)(=O)c1ccc2c(c1)NC(=O)CS2)NCCc1ccc(Cl)cc1 | 10 | 6 | -4 | -4 | x | x
N#CCCn1cc(/C=N/O)c(-c2ccc(F)cc2)n1 | 16 | -5 | -2 | -3 | x | x
COC(=O)c1ccc(Cn2nc(C)c([N+](=O)[O-])c2C)o1 | 3 | 8 | -4 | -9 | x | x
CC(=O)Nc1nc(CC(C)C)cc(-c2ccco2)c1C#N | 0 | -7 | 40* | 16 | 51* | -3
CCN1CCN(c2ccc(S(=O)(=O)N3CCCCC3)cc2NC(=O)/C=C/c2ccc(F)cc2)CC1 | 0 | -4 | 61* | 22 | 64* | 0
O=S(=O)(Nc1nc(CN2CCOCC2)nc2sc3c(c12)CCCC3)c1cc(F)ccc1F | 1 | 21 | 13 | -6 | x | x
CO[C@@]1(NC(=O)C2SC(=C(C(N)=O)C(=O)O)S2)C(=O)N2C(C(=O)O)=C(CSc3nnnn3C)CS[C@@H]21 (stereo partly drawn) | 2 | 11 | 50* | 3 | 43* | 0
CCn1c(=O)n(CC)c2cc(NC(=O)C(C)c3ccccc3)c(Br)cc21 (stereo not drawn) | 2 | -2 | 54* | 24 | 26 | x
CCC/C(O)=C1\C(=O)CCCC1=NCCCCCC(=O)O | 2 | -16 | 1 | -5 | x | x
O=C(OCCc1cc2ccccc2c(=O)o1)c1ccc2c(c1)OCO2 | 0 | 9 | -4 | -5 | x | x
CN1CCN(C(=O)c2ccc3c(Cl)c4c(nc3c2)CCCC4)CC1 | 9 | 18 | -5 | -9 | x | x
N#C/C(=C\c1c[nH]c2ccccc12)C(=O)NCC1CCCO1 (stereo not drawn) | 0 | 8 | 63* | 22 | 64* | 2
O=C1CSC(=Nc2ccccc2)N1Cc1ccccc1 | 0 | 5 | -4 | 5 | x | x
C[n+]1ccccc1/C=C/c1ccc2ncccc2c1 | 2 | 7 | 75* | 18 | 75* | 0
